# Assays:
# Assay in all cases: DAPPL (digital affinity profiling via proximity ligation, sequencing); 10 mM Tris-HCl pH 7.5, 50 mM NaCl, 1 mM DTT, 4% glycerol, room temperature, 30 min; GST-TFs on glutathione beads, 16-mer random dsDNA library, 0.1% formaldehyde crosslink after washing; high values mean tight binding
# FLI1 = target: T1, FLI1 (Homo sapiens, UniProt Q01543 1-452); details: protein: recombinant; tags: N-terminal GST; dsDNA, one strand shown
# T1 sequence: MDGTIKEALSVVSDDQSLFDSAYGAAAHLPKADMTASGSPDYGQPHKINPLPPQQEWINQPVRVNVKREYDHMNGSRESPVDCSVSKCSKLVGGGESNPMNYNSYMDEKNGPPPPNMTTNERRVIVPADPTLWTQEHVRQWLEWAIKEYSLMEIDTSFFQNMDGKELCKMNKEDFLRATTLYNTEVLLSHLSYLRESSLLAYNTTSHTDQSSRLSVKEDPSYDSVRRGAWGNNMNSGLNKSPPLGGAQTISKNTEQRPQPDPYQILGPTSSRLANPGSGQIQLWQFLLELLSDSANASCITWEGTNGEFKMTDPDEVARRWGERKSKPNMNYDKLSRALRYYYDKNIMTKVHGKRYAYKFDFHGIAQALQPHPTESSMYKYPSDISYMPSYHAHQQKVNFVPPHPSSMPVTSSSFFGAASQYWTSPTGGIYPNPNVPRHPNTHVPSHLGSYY
# In short: (§1)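 Yeast served to express human transcription factors as GST fusions, which were then captured on glutathione beads and labelled with DNA barcodes. Pooled with a tag-only sample, they were incubated with 200 nmole of a 16-mer random double-stranded DNA library for 30 min at room temperature in Tris/NaCl/DTT/glycerol buffer, washed, crosslinked with 0.1% formaldehyde, ligated by proximity, amplified by PCR and sequenced. Dividing each hexamer's read frequency for a factor by its frequency for the tag-only sample gives the binding signal.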
# ELK1 = target: T2, ELK1 (Homo sapiens, UniProt P19419 1-428); details: protein: recombinant; tags: N-terminal GST; dsDNA, one strand shown
# T2 sequence: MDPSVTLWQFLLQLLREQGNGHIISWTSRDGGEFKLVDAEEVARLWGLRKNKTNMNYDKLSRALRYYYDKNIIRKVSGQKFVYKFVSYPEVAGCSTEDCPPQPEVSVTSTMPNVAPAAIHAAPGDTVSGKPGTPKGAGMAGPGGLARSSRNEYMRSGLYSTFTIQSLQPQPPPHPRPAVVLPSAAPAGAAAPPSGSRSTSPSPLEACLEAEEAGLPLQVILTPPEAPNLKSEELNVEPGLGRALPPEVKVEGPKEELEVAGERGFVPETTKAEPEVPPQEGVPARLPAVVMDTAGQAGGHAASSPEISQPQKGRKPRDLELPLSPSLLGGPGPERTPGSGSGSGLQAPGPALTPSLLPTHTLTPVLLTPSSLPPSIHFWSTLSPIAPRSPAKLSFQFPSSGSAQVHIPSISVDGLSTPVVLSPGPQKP
# In short: as §1
# GABPA = target: T3, GABPA (Homo sapiens, UniProt Q06546 1-454); details: protein: recombinant; tags: N-terminal GST; dsDNA, one strand shown
# T3 sequence: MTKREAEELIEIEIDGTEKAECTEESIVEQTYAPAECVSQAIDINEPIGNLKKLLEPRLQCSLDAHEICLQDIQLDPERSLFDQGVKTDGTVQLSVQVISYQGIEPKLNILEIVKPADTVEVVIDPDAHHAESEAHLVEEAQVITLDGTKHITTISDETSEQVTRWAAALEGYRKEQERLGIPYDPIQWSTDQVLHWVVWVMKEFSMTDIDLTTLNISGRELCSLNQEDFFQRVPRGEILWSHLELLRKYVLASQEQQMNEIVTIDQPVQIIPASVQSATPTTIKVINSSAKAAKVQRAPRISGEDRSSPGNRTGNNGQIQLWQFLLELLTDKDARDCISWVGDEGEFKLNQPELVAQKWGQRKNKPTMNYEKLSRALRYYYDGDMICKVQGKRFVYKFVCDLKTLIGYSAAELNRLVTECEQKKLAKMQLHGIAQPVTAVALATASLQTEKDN
# In short: as §1
# ERG = target: T4, ERG (Homo sapiens, UniProt P11308 1-479); details: protein: recombinant; tags: N-terminal GST; dsDNA, one strand shown
# T4 sequence: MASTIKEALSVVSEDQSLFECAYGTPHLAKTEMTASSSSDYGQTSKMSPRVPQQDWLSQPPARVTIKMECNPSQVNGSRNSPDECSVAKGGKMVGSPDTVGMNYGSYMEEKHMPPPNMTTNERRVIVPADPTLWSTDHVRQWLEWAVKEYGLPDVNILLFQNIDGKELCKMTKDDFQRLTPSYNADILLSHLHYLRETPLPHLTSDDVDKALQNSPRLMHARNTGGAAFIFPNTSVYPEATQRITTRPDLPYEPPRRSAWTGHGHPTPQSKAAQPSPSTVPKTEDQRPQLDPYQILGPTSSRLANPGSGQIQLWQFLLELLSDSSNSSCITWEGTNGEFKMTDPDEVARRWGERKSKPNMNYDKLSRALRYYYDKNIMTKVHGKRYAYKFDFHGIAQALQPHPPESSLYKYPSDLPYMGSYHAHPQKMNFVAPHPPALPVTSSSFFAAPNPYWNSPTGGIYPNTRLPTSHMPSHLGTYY
# In short: as §1
# ELF1 = ELF1 (Homo sapiens, UniProt P32519 1-619); details: protein: recombinant; tags: N-terminal GST; dsDNA, one strand shown
# Sequence of ELF1 (P32519 whole entry): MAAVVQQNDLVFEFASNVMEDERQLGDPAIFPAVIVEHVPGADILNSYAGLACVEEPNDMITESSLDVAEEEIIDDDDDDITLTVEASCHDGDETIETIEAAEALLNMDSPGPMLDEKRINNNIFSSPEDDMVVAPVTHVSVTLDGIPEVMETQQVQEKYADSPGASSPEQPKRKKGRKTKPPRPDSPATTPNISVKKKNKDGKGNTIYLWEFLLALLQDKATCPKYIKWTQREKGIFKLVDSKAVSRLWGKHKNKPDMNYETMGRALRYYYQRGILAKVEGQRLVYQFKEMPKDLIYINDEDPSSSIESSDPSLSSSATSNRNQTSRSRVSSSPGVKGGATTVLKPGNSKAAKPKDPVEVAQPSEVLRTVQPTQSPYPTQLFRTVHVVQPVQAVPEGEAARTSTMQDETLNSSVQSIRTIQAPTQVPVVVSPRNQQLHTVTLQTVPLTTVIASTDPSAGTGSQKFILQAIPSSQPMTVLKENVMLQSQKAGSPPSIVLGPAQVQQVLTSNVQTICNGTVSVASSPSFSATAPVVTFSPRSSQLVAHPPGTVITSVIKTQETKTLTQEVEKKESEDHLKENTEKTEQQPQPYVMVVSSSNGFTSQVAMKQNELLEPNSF
# In short: as §1
# EHF = target: T5, EHF (Homo sapiens, UniProt Q9NZC4 1-300); details: protein: recombinant; tags: N-terminal GST; dsDNA, one strand shown
# T5 sequence: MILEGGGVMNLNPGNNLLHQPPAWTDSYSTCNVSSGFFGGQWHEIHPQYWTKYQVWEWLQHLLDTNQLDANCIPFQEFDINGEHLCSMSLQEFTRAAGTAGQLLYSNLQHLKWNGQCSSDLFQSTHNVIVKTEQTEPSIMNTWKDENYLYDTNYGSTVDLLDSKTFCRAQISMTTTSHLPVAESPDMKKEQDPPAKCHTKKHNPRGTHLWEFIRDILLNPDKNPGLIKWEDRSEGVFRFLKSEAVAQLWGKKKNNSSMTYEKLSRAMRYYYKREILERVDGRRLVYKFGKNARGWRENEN
# In short: as §1
# SPI1 = SPI1 (Homo sapiens, UniProt P17947 1-270); details: protein: recombinant; tags: N-terminal GST; dsDNA, one strand shown
# In short: as §1
# SPIB = SPIB (Homo sapiens, UniProt Q01892 1-262); details: protein: recombinant; tags: N-terminal GST; dsDNA, one strand shown
# Sequence of SPIB (Q01892 whole entry): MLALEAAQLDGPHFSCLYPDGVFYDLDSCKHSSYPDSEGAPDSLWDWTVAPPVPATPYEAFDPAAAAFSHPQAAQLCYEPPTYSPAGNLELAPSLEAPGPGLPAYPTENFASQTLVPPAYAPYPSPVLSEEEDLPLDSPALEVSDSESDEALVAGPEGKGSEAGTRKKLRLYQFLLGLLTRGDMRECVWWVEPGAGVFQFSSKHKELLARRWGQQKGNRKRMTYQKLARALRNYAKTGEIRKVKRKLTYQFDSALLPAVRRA
# In short: as §1
# ELK3 = target: T6, ELK3 (Homo sapiens, UniProt P41970 1-407); details: protein: recombinant; tags: N-terminal GST; dsDNA, one strand shown
# T6 sequence: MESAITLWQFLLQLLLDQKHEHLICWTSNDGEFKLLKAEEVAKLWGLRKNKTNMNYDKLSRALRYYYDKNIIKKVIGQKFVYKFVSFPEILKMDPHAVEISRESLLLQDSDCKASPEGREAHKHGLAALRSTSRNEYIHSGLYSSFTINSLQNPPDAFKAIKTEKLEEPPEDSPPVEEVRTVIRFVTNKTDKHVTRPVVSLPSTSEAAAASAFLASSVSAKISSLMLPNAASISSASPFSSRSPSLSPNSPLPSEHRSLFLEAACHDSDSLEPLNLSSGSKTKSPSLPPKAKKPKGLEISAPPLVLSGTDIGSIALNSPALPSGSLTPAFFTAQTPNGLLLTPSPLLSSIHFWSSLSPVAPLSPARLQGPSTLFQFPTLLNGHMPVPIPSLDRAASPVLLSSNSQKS
# In short: as §1
# FEV = target: T7, FEV (Homo sapiens, UniProt Q99581 1-238); details: protein: recombinant; tags: N-terminal GST; dsDNA, one strand shown
# T7 sequence: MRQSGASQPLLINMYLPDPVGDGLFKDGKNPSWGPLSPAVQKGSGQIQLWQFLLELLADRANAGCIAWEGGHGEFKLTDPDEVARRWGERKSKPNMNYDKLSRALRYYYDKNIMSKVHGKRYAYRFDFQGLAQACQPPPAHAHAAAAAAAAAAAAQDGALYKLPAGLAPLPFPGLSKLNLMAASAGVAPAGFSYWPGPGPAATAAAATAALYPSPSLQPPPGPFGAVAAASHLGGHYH
# In short: as §1
# ETV5 = ETV5 (Homo sapiens, UniProt P41161 1-510); details: protein: recombinant; tags: N-terminal GST; dsDNA, one strand shown
# Sequence of ETV5 (P41161 whole entry): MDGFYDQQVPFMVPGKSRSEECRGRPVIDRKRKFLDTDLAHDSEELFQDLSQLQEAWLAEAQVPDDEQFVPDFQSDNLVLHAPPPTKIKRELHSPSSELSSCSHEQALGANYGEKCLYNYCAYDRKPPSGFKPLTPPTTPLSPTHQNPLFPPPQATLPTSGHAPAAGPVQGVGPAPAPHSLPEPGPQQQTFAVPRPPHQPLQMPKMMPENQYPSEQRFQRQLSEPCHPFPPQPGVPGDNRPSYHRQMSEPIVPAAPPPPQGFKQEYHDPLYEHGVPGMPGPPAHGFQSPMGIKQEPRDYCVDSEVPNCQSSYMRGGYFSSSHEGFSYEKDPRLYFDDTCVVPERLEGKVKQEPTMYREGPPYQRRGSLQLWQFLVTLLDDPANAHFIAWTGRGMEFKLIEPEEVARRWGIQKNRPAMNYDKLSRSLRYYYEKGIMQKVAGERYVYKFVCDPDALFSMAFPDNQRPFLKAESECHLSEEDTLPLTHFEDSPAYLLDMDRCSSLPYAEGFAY
# In short: as §1
# HSF1 = HSF1 (Homo sapiens, UniProt Q00613 1-529); details: protein: recombinant; tags: N-terminal GST; chain copies: 3; dsDNA, one strand shown
# Sequence of HSF1 (Q00613 whole entry): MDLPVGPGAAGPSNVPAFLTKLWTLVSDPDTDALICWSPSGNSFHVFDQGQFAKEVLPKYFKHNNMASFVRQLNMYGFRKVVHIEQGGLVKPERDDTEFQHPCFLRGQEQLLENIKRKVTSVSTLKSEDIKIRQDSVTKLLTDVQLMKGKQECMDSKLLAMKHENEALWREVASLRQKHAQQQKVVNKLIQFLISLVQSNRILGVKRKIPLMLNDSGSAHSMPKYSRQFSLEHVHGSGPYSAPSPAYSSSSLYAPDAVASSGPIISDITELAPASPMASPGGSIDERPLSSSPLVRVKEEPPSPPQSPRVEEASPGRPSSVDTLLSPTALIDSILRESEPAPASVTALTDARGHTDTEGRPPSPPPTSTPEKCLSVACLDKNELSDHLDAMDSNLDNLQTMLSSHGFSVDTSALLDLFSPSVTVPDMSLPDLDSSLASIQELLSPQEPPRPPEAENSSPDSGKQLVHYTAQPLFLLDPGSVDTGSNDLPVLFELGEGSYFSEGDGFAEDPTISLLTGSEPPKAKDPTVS
# In short: as §1
# SPIC = target: T8, SPIC (Homo sapiens, UniProt Q8N5J4 1-248); details: protein: recombinant; tags: N-terminal GST; dsDNA, one strand shown
# T8 sequence: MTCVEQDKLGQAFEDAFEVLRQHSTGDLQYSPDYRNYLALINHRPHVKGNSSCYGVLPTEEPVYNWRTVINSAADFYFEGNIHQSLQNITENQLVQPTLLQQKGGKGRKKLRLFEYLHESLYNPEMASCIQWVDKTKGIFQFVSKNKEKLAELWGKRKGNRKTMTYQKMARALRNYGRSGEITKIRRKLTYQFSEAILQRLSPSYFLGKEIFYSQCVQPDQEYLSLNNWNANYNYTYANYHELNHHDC
# In short: as §1
# ELF4 = ELF4 (Homo sapiens, UniProt Q99607 1-663); details: protein: recombinant; tags: N-terminal GST; dsDNA, one strand shown
# Sequence of ELF4 (Q99607 whole entry): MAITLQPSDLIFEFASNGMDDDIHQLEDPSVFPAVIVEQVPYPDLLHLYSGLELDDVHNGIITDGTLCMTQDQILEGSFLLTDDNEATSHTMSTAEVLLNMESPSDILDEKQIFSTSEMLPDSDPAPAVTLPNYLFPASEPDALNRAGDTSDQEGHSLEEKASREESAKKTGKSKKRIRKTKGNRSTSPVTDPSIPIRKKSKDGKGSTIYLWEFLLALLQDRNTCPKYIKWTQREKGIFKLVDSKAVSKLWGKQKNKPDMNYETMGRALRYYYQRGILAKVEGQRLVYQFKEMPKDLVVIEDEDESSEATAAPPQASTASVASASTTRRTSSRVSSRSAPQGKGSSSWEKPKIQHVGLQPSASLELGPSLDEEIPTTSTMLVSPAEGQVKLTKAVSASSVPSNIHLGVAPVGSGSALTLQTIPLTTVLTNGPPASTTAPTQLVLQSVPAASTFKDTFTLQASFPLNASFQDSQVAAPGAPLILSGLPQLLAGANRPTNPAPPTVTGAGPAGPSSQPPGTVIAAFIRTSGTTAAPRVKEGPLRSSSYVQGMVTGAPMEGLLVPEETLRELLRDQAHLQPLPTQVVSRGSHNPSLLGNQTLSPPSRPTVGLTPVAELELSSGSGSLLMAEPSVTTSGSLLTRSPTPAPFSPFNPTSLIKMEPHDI
# In short: as §1
# ELK4 = target: T9, ELK4 (Homo sapiens, UniProt P28324-2 1-405); details: protein: recombinant; tags: N-terminal GST; dsDNA, one strand shown
# T9 sequence: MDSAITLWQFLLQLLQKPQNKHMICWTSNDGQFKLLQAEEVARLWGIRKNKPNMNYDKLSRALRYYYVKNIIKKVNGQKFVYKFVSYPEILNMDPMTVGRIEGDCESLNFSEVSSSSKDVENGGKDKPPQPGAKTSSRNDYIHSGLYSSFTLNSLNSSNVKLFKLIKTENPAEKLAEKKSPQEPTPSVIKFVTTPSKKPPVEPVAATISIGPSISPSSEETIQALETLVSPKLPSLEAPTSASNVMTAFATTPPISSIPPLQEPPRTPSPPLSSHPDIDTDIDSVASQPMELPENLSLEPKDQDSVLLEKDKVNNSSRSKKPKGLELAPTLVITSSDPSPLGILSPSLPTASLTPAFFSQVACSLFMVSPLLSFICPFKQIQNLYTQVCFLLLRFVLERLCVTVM
# In short: as §1
# ETV2 = target: T10, ETV2 (Homo sapiens, UniProt O00321 1-342); details: protein: recombinant; tags: N-terminal GST; dsDNA, one strand shown
# T10 sequence: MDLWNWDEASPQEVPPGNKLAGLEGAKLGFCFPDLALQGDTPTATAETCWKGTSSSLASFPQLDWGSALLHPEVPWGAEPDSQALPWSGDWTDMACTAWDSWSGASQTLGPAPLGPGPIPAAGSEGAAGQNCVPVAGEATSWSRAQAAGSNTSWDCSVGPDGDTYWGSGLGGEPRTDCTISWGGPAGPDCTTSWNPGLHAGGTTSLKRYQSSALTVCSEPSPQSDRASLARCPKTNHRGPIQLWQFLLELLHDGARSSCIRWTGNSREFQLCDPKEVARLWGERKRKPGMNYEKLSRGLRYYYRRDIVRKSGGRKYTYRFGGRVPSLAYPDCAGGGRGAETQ
# In short: as §1
# ELF3 = target: T11, ELF3 (Homo sapiens, UniProt P78545 1-371); details: protein: recombinant; tags: N-terminal GST; dsDNA, one strand shown
# T11 sequence: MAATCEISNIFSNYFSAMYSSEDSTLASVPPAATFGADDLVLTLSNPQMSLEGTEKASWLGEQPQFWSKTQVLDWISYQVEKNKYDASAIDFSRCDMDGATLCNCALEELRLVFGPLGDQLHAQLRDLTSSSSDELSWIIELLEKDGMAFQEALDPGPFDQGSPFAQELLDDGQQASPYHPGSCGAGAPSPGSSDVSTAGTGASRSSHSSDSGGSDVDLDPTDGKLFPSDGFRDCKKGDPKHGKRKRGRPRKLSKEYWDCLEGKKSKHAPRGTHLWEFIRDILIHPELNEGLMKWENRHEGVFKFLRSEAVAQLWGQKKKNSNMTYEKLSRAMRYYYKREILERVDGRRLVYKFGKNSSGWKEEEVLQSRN
# In short: as §1
# CRX = CRX (Homo sapiens, UniProt O43186 1-299); details: protein: recombinant; tags: N-terminal GST; dsDNA, one strand shown
# Sequence of CRX (O43186 whole entry): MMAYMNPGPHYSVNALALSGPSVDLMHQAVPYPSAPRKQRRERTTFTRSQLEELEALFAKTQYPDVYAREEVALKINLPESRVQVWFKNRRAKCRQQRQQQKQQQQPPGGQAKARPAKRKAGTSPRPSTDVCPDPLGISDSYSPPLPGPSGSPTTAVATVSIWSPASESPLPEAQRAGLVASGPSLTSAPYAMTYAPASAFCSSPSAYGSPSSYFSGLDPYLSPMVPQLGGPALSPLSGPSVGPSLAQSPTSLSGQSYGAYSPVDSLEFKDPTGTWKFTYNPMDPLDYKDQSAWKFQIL
# In short: as §1
# ETV1 = ETV1 (Homo sapiens, UniProt P50549 1-477); details: protein: recombinant; tags: N-terminal GST; dsDNA, one strand shown
# Sequence of ETV1 (P50549 whole entry): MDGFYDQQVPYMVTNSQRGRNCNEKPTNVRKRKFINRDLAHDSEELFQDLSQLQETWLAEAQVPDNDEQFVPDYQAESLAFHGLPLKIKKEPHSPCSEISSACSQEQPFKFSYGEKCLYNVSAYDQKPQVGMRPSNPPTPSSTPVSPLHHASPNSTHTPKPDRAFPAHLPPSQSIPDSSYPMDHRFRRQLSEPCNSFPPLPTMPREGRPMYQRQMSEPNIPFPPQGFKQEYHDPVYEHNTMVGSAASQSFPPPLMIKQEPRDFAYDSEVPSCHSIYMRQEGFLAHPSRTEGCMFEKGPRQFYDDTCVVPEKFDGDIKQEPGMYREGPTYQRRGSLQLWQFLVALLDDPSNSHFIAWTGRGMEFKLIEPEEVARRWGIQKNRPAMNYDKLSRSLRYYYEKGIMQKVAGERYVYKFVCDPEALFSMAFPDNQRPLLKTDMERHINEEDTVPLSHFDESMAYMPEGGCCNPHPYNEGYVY
# In short: as §1
sequence,measurement,setting,value
AAAATG,binding signal,FLI1,"1.17 fold enrichment (6-mer frequency, TF over GST control)"
same,binding signal,ELK1,"1.15 fold enrichment (6-mer frequency, TF over GST control)"
same,binding signal,GABPA,"1.16 fold enrichment (6-mer frequency, TF over GST control)"
same,binding signal,ERG,"1.2 fold enrichment (6-mer frequency, TF over GST control)"
same,binding signal,ELF1,"1.15 fold enrichment (6-mer frequency, TF over GST control)"
same,binding signal,EHF,"1.21 fold enrichment (6-mer frequency, TF over GST control)"
same,binding signal,SPI1,"1.37 fold enrichment (6-mer frequency, TF over GST control)"
same,binding signal,SPIB,"1.26 fold enrichment (6-mer frequency, TF over GST control)"
same,binding signal,ELK3,"1.18 fold enrichment (6-mer frequency, TF over GST control)"
same,binding signal,FEV,"1.16 fold enrichment (6-mer frequency, TF over GST control)"
same,binding signal,ETV5,"1.23 fold enrichment (6-mer frequency, TF over GST control)"
same,binding signal,HSF1,"1.15 fold enrichment (6-mer frequency, TF over GST control)"
same,binding signal,SPIC,"1.32 fold enrichment (6-mer frequency, TF over GST control)"
same,binding signal,ELF4,"1.26 fold enrichment (6-mer frequency, TF over GST control)"
same,binding signal,ELK4,"1.27 fold enrichment (6-mer frequency, TF over GST control)"
same,binding signal,ETV2,"1.31 fold enrichment (6-mer frequency, TF over GST control)"
same,binding signal,ELF3,"1.32 fold enrichment (6-mer frequency, TF over GST control)"
same,binding signal,CRX,"1.1 fold enrichment (6-mer frequency, TF over GST control)"
same,binding signal,ETV1,"1.2 fold enrichment (6-mer frequency, TF over GST control)"
